Compound activity deposited in PubChem by several laboratories.
Shown are actives, neighbours in structure and some others; about 5.3% of the full set was active somewhere.
Mot1-301 SUMO – inhibitors of SUMOylation pathway: yeast Mot1-301 growth rescue. S. cerevisiae Mot1-301 growth rescue, ATP luminescence, 38.5C; percent above DMSO median, 100 means doubled. growth rescue, % at 18.8 µM. 320,000 compounds, 1% hits. AID 2716;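 active = every valid replicate shows activation above 250% relative to neutral control wells; inactive = the rest, any valid replicate at or below 250%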;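 also: OY570 slx delta 5 strain wells were the positive control but not used for scaling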
ALR inh – blocks human ALR sulfhydryl oxidase activity; P55789; purified ALR, DTT oxidation, H2O2 HRP-luminol luminescence; inhibition, % (no concentration beside the values); 290,000 compounds, 3.8% hits;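 active = mean replicate inhibition above about 79%, with every replicate also reaching it, limit read from the data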
Target sequence (P55789 whole entry, looked up): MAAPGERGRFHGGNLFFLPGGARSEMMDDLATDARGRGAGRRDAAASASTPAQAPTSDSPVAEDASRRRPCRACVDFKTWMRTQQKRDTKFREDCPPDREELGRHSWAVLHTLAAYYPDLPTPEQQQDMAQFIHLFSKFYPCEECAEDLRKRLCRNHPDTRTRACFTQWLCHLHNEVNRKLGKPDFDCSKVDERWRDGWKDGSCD
M18AAP inhibitor – PfM18AAP enzyme inhibition | recombinant PfM18AAP, H-Glu-NHMec fluorogenic cleavage | inhibition, % at 7.35 µM | 290,000 compounds, 1.2% hits | AID 1822;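 active = inhibition above the campaign mean inhibition over all tested compounds plus 3 SD, cut at about 28% in these data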;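 also: 0% = plate median of test compound wells and 100% = 2 mM ZnCl2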
HIF activator – HIF pathway transcriptional activation | activation, % at 7.5 µM (by protocol) | 300,000 compounds, 0.32% hits | U2OS HRE-luciferase reporter, luminescence; normalized: DMSO 0%, desferrioxamine 100% | AID 1910;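 active = mean activation of at least 10% of the iron chelator positive control signal, with at least half of replicates also reaching 10%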
The depositor's hits bear a star; . = no result given.

SMILES	Mot1-301 SUMO	ALR inh	M18AAP inhibitor	HIF activator
CC(C)(C)c1ccc(S(=O)(=O)N2CCN(CC(=O)NC(=O)NC3CCCCC3)CC2)cc1	7.4	-3.1	.	1.3
Cc1sc2nc3c4ccccc4c(NCc4ccco4)nn3c(=O)c2c1C	165.4	97.7*	21.9	.
CCOc1ccccc1NC(=O)c1c(NC(=O)CCC(=O)O)sc2c1CCCCC2	.	.	20.3	.
CCc1ccccc1N/N=C(/C)c1c(O)cc(C)oc1=O	14.0	98.1*	-9.0	0.1
COc1cccc(/C=N/NC(=S)Nc2cccc(C(=O)O)c2)c1	9.9	28.3	28.9*	-0.7
COc1ccc(CNc2nc3ccccc3n2Cc2ccc(Cl)cc2)cc1OC	-3.3	5.1	5.8	-0.9
COc1ccc(NC(=O)c2ccccc2S(=O)c2ccccc2C#N)cc1 (centres undefined)	272.6	-25.4	5.3	0.1
Cn1c(N)c(C(=O)CCl)c(=O)n(Cc2ccccc2)c1=O	10.3	99.1*	1.8	-5.0
CC(=O)NC(c1cc(Cl)c2cccnc2c1O)C1CC1 (centres undefined)	-14.3	29.7	.	.
O=C1CCCC2=C1Sc1ccc(Cl)cc1N2	2.5	.	30.0*	-28.5
CC(C)CC(=O)NNC(=S)Nc1ccc(S(N)(=O)=O)cc1	-10.5	69.3	29.3*	-0.3
Cc1cc(C)c(S(=O)(=O)Nc2ccc(N3CCOCC3)cc2)c(C)c1	-32.1	85.7*	5.4	0.1
Nc1ccc(C(=O)N(CCO)CCO)cc1	276.5	-5.0	2.4	-0.1
O=C(COC(=O)C1(c2ccccc2F)CCCC1)NC1CCS(=O)(=O)C1 (centres undefined)	297.9*	-31.6	-4.1	-0.2
CC(=O)N1CCN(C(=O)COC(=O)COc2c(C)cc(C)cc2C)CC1	-1.7	-1.4	.	.
CC(C)c1ccc(NC(=O)CSc2nnc(CN3CCOCC3)n2C)cc1	-14.3	98.3*	-1.2	-0.1
CC(C)(C)NC(=O)CSc1nc2ccc(Nc3nc(N4CCOCC4)nc(N4CCOCC4)n3)cc2s1	2.3	99.2*	-1.7	-0.2
CC(C)(C)NC(=S)NC(=O)C12CC3CCC(CC(C3)C1)C2	14.8	38.5	-6.7	-4.9
OCc1csc(=Nc2ccccc2)n1-c1ccccc1	-8.1	99.1*	2.0	0.1
COc1ccc(-n2c(=O)c3c4c(sc3n3c(C)nnc23)COC(C(C)C)C4)cc1 (centres undefined)	.	.	3.4	.
CCOC(=O)N1CCC(Nc2c(-c3ccccc3)c(=O)c2=O)CC1	26.3	1.0	-15.4	12.8*
O=[N+]([O-])c1ccc(/C=C2\CCC(C3=CCCC3)=C2N2CCOCC2)cc1	30.2	97.5*	10.6	-2.0
CC(C)CN(C)C(=O)CCc1nnc(Cc2ccc(-c3ccccc3)cc2)o1	-12.2	-6.0	0.4	-0.2
CC(=O)c1ccc(N2CCN(C(=O)CCCn3c(=S)[nH]c4cc5c(cc4c3=O)OCO5)CC2)cc1	298.0*	4.5	3.2	.
COc1cccc(CNS(=O)(=O)c2c(C(=O)N3CCCCCC3)c(C)n(C)c2C)c1	-9.9	-2.3	7.4	-0.1
SMILES	Mot1-301 SUMO	ALR inh	M18AAP inhibitor	HIF activator
COc1cc(CN(C)CC2CCCN(CCc3cccc(C(F)(F)F)c3)C2)ccc1O (centres undefined)	348.2	3.5	-1.3	0.8
COc1cc(NS(=O)(=O)c2ccc(NC(=O)CSC3=NCCS3)cc2)nc(OC)n1	-13.4	98.9*	10.4	0.1
c1ccc(Nc2nnc(-c3cccc4ccccc34)o2)cc1	-11.4	-17.0	0.4	2.1
CCn1c(=O)c(C(=O)Nc2ccsc2C(=O)OC)c(O)c2ccccc21	782.6*	-2.9	-1.3	0.0
O=C(O)[C@H]1CCCC[C@H]1C(=O)Nc1ccc(Nc2ccccc2)cc1	116.4	98.4*	2.5	1.1
NS(=O)(=O)c1ccc(CCNC(=O)C(=O)c2cn(CC(=O)N3CCOCC3)c3ccccc23)cc1	-11.0	-3.4	3.4	-0.4
O=c1oc2ccccc2cc1NCc1ccccc1O	-9.5	96.3*	4.9	4.0
Cn1c(=O)c2c(ncn2CC(=O)N/N=C/c2ccco2)n(C)c1=O	-13.0	-0.2	3.5	0.1
COC(=O)Nc1sc2c(c1C(N)=O)CCC(C)C2 (centres undefined)	.	-5.3	48.5*	0.1
S=c1[nH]nc(-c2ccc(Br)cc2)n1Cc1ccco1	4.8	88.1*	1.6	-0.4
Cc1ccc(S(=O)(=O)N[C@@H](Cc2ccccc2)C(=O)N2CCC[C@@H]2C(=O)O)cc1	38.1	-12.9	1.5	0.5
O=C(Nc1ccc(F)cc1)c1ccc(C(=O)N2CCOCC2)cc1	20.3	99.2*	.	-0.2
Cc1cc(C)cc(NC(=O)CSc2nc3c(c(=O)[nH]2)CN(Cc2ccc(F)cc2)CC3)c1	-2.8	-32.2	3.6	-0.8
NC(=O)C1(N2CCCCC2)CCN(C(=S)Nc2ccc(F)c(Cl)c2)CC1	5.1	21.1	-2.9	-0.8
O=C(CN1C(=O)NC2(CCc3ccccc32)C1=O)c1ccc(Br)cc1 (centres undefined)	278.1*	-4.0	.	0.5
Cc1ccc(S(=O)(=O)N2CCCCC2)cc1C(=O)N1C(C)CCCC1C (centres undefined)	4.9	3.4	.	.
O=C(c1ccco1)N1N=C(c2ccc3nccnc3c2)CC1c1ccccc1 (centres undefined)	541.2*	-8.3	4.0	1.6
Cc1cc(OCC(O)CN(C)C(=O)C(C)Oc2ccccc2)ccc1Cl (centres undefined)	-6.5	-4.5	-19.4	-1.7
CCOC(=O)c1ccc(NC(=O)CN2C(=O)CSC2=O)cc1	-12.3	99.5*	6.3	-0.1
COc1ccccc1CCC(=O)OCC(=O)NC1CCCCC1	3.6	-2.3	-7.3	0.1
CC1(C(=O)O)Sc2[nH]c(=O)sc2C2c3ccccc3OC(=O)C21 (centres undefined)	-18.8	33.5	30.2*	-1.2
Cc1ccn2cc(-c3cccc(NC(=O)C(C)C)c3)nc2c1	21.9	4.2	1.8	1.0
CCn1nc(C)cc1C(=O)N1CCc2c([nH]c3ccccc23)C1c1cc(F)ccc1F (centres undefined)	479.2*	-24.3	-10.2	4.1
CC(NC(=O)CSc1nc(=O)cc(N)n1CCc1ccccc1)c1ccccc1 (centres undefined)	-6.8	.	2.5	.
O=C(CSc1nnnn1-c1cccc2c1CCCC2)N1CCCC1	1.0	-14.1	-0.9	0.0
SMILES	Mot1-301 SUMO	ALR inh	M18AAP inhibitor	HIF activator
Cn1c(CNC(=O)c2ccc3c(c2)OCO3)nnc1SCC(=O)Nc1ccccc1F	42.6	-3.0	1.8	0.4
O=C(OCn1ncc(Cl)c(Cl)c1=O)c1cccc(C(F)(F)F)c1	55.9	97.1*	-20.4	-5.5
CNC(=O)c1c(NC(=O)C2=COCCO2)sc2c1CCCC2	-12.6	80.8*	-0.4	0.5
CC(C(=O)Nc1ccc(S(=O)(=O)N2CCCC2)cc1)N(C)CC(=O)Nc1cccc(F)c1 (centres undefined)	18.9	-7.2	.	.
CC(=O)CCCCn1cnc2c1c(=O)n(C)c(=O)n2C	17.5	-6.7	-4.8	-0.2
Cc1cccc(Cn2c(C(C)(C)C)cc3cccnc32)c1	-17.0	0.3	-9.4	-0.2
NS(=O)(=O)c1ccc(S(=O)(=O)N2CCCC2)cc1	-4.5	.	-6.7	-0.5
Nc1nc(N2CCCCC2)c(C=O)c(N2CCCCC2)n1	104.6	5.3	-0.6	-0.7
CCCC(=O)Nc1sc2c(c1C(=O)Nc1ccccn1)CCCC2	-3.8	96.8*	3.9	0.0
